Here are results for 23 molecules from PubChem BioAssay (Tox21).

Structures are written as SMILES. Inconclusive results are not listed. A number with no mark means an inactive call. The source made the active and inactive calls. Unless noted, calls come from the whole dose curve; as a rule, active = well fitted curve in the direction sought with a large enough effect in the repeat runs; inconclusive = weak or mixed curves; inactive = no such curve, though single readings can be large; an effect the other way counts as inactive or inconclusive. Positions of bridges follow the written chain, without caps; N, C: chain ends. Non-standard residues stand in square brackets, D forms with d. Residues, ends and D or L forms follow the SMILES beside them. *: point of attachment. X2 = CC[C@H](C)CCCCC(=O)*; Dab = NCC[C@H](N)C(=O)O

Test [1] can be described thus: qHTS assay to identify aromatase inhibitors - cell viability counter screen (AID 743084).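 Note: cells stimulated with testosterone during compound exposure; nearly all actives have a fitted effect of over 55% in size.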 Note: potency is the fitted concentration of half-maximal effect.
Test [2] has as its target Aryl hydrocarbon receptor (Homo sapiens) (UniProt P35869). The experiment in a line: qHTS assay to identify small molecule that activate the aryl hydrocarbon receptor (AhR) signaling pathway (AID 743085).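 For activation: HG2L7.5c1 human HepG2 liver cells with stably integrated DRE-driven firefly reporter; series mostly up to about 70 µM.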 Note: nearly all actives have a fitted effect of over 15% in size. Note: potency is the fitted concentration of half-maximal effect. The essentials: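 Cell line HG2L7.5c1 (human hepatoma, 20× DRE-luc). Plated, 5 h 37C, compound/DMSO added, 24 h 37C. CellTiter-Fluor 30 min 37C → fluorescence; then ONE-Glo 30 min RT → luminescence.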
A general note: qHTS replaces the single test concentration by a dilution series.

Test [3] can be described thus: qHTS assay to identify small molecule that activate the aryl hydrocarbon receptor (AhR) signaling pathway - cell viability counter screen (AID 743086). Note: nearly all actives have a fitted effect of over 45% in size. Note: potency is the fitted concentration of half-maximal effect. The essentials: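 HepG2-AhR-luc (HG2L7.5c1) cells, 4000/well, treated 24 h at 37 C with compound; viability measured as CellTiter-Fluor fluorescence after 30 min in the same wells as the luciferase read.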
Test [4] concerns the target Peroxisome proliferator-activated receptor gamma (Homo sapiens) (UniProt P37231). The experiment in a line: qHTS assay to identify small molecule agonists of the peroxisome proliferator-activated receptor gamma (PPARg) signaling pathway (AID 743094; active = well fitted activation curve with a large enough effect in the signal ratio in the repeat runs, not every such curve was filed as active; the % refers to the signal ratio). An outline of the steps: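 Beta-lactamase FRET fluorescence was the read-out after a 1 h room-temperature substrate step, following 17 h compound treatment at 37C of HEK293H cells expressing a UAS-driven bla reporter responsive to PPARg.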

Test [5] is described as follows: qHTS assay to identify small molecule phospholipidosis (PLD) inducers (AID 1259344; active = well fitted curve in the direction sought with a large enough effect; an effect the other way counts as inactive or inconclusive). The essentials:
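HepG2 cells, 900/well, treated with compound plus LipidTOX Red for 24 h at 37 C; amiodarone positive and DMSO negative controls. Fixed with paraformaldehyde/Hoechst, then high-content imaging scored LipidTOX pit count and integrated intensity per well and per cell.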
% is set by controls: 0 for no effect and ±100 for the full control effect.

Sequence of Aryl hydrocarbon receptor (Homo sapiens) (P35869 whole entry, looked up): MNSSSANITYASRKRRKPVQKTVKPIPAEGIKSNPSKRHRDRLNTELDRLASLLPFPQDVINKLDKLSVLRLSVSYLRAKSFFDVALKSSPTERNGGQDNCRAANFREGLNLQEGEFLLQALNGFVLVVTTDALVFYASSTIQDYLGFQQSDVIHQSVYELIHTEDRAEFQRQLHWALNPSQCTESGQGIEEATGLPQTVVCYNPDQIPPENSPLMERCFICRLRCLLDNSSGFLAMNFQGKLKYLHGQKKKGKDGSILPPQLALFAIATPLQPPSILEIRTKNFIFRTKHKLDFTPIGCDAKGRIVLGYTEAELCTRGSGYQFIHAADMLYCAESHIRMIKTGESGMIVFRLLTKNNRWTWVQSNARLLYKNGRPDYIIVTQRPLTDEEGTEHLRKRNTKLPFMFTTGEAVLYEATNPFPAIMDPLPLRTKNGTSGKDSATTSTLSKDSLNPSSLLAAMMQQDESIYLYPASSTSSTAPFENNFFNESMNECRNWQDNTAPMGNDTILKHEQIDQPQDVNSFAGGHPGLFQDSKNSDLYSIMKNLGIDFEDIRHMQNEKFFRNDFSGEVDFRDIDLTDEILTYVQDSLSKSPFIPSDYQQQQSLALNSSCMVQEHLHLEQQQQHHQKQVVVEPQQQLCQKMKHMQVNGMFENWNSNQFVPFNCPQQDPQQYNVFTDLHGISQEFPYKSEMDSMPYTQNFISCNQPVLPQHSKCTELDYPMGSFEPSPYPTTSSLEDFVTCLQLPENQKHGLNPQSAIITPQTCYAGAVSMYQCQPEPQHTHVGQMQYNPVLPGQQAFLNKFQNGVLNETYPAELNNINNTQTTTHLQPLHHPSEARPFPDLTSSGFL
Sequence of Peroxisome proliferator-activated receptor gamma (Homo sapiens) (P37231 whole entry, looked up): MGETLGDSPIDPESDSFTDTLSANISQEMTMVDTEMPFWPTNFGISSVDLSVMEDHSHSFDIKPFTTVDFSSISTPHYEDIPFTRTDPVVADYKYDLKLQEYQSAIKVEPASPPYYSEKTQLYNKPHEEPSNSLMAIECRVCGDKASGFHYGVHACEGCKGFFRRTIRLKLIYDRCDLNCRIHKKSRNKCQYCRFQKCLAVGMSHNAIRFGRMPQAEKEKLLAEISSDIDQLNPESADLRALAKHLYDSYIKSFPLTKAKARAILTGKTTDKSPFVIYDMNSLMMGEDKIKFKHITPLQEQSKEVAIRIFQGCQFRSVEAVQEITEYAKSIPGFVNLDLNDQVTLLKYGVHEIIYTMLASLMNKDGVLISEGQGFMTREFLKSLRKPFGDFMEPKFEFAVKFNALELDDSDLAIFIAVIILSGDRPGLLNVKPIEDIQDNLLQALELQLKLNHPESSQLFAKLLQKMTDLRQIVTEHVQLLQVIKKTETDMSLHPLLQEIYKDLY

Consider `Cn1cc(NC(=O)c2cc(NC(=O)c3cc(NC=O)cn3C)cn2C)cc1C(=O)NCCC(=N)N`, for which the Potency result in test [1], in test [2], in test [3], in test [4] and in test [5] was “inactive” throughout.

As to `CCOC(=O)[C@H](CCc1ccccc1)N[C@@H](C)C(=O)N1CC2(C[C@H]1C(=O)O)SCCS2`, the Potency entry in test [1], in test [2], in test [3], in test [4] and in test [5] was “inactive” throughout.

Take `CC[C@H](C)CCCCC(=O)N[C@@H](CCN)C(=O)N[C@H](C(=O)N[C@@H](CCN)C(=O)N[C@H]1CCNC(=O)[C@H]([C@@H](C)O)NC(=O)[C@H](CCN)NC(=O)[C@H](CCN)NC(=O)[C@H](CC(C)C)NC(=O)[C@@H](CC(C)C)NC(=O)[C@H](CCN)NC1=O)[C@@H](C)O` (X2-[Dab]T[Dab][Dab][Dab][dL]L[Dab][Dab]T; lactam 4-C): the Potency entry in test [1], in test [2], in test [3], in test [4] and in test [5] was “inactive” throughout.

Take `CCCN(CC)C(CC)C(=O)Nc1c(C)cccc1C` (configuration not stated): the Potency entry in test [1], in test [2], in test [3], in test [4] and in test [5] was “inactive” throughout.

As to `NNc1nnc(Cc2ccncc2)c2ccccc12`, the Potency entry in test [1] and in test [3] was “inactive” throughout. For the same molecule, the Potency in test [2] was 11.9 µM (active). The PLD induction in test [5] was -2.11% [at 7.66 µM].

Consider `COc1ccc(C2NC(=S)N3C(c4ccc(OC)c(OC)c4)NC(=S)N23)cc1OC` (configuration not stated), for which the Potency in test [1] is 0.188 µM (active); in test [3], 0.211 µM (active). Moreover, the Potency entry in test [2] and in test [4] was “inactive” each time. Further, the PLD induction in test [5] was -4.32% [at 7.66 µM].

As for `CCCCCCCCCCCCCCCCCCOP(=O)([O-])OC1CC[N+](C)(C)CC1`, the Potency entry in test [1], in test [2], in test [3], in test [4] and in test [5] was “inactive” in each case.

Regarding `CO[C@H]1C[C@H](O[C@H]2[C@H](C)O[C@@H](O[C@@H]3/C(C)=C/C[C@@H]4C[C@@H](C[C@]5(C=C[C@H](C)[C@@H](C6CCCCC6)O5)O4)OC(=O)[C@@H]4C=C(C)[C@@H](O)[C@H]5OC/C(=C\C=C\[C@@H]3C)[C@]54O)C[C@@H]2OC)O[C@@H](C)[C@@H]1O`, the Potency result in test [1], in test [2], in test [3] and in test [5] was “inactive” throughout.

In the case of `C=C[C@]1(C)C[C@@H](OC(=O)CO)[C@]2(C)[C@H](C)CC[C@]3(CCC(=O)[C@H]32)[C@@H](C)[C@@H]1O`, the Potency result in test [1], in test [2], in test [3], in test [4] and in test [5] was “inactive” each time.

With `C[C@H](/C=C/[C@H](C)C(C)(C)O)[C@H]1CC[C@H]2/C(=C/C=C3C[C@@H](O)C[C@H](O)C3)CCC[C@]12C`, the Potency result in test [1], in test [2], in test [3], in test [4] and in test [5] was “inactive” throughout.

Take `C[C@H](CSC(=O)c1ccccc1)C(=O)N1C[C@@H](Sc2ccccc2)C[C@H]1C(=O)O`: the Potency result in test [1], in test [2], in test [3], in test [4] and in test [5] was “inactive” each time.

`CNC[C@@H]1CC[C@@H](N)[C@@H](O[C@H]2[C@H](O)[C@@H](O[C@H]3OC[C@](C)(O)[C@H](NC)[C@H]3O)[C@H](N)C[C@@H]2N)O1`: the Potency entry in test [1], in test [2], in test [3] and in test [4] was “inactive” throughout. In addition, in test [5], the PLD induction is -1.48% [at 7.66 µM].

With `CN1CCc2c(c3ccccc3n2Cc2ccccc2)C1`, the Potency result in test [1], in test [2], in test [3], in test [4] and in test [5] was “inactive” throughout.

Turning to `NCCC(=O)[N-][C@@H](Cc1cnc[nH]1)C(=O)O.[Zn]`, the Potency entry in test [1], in test [2], in test [3], in test [4] and in test [5] was “inactive” in each case.

On to `C[C@@H]1C/C=C/C=C/C=C/C=C/[C@H](O[C@@H]2O[C@H](C)[C@@H](O)[C@H](N)[C@@H]2O)C[C@@H]2O[C@](O)(C[C@@H](O)C[C@H]3O[C@@H]3/C=C/C(=O)O1)C[C@H](O)[C@H]2C(=O)O`, for which the Potency result in test [1], in test [2], in test [3], in test [4] and in test [5] was “inactive” throughout.

Take `C/C1=C2N=C(/C=C3N=C(/C(C)=C4\[N-]C(C(CC(N)=O)C4(C)CCC(=O)NCC(C)OP(=O)([O-])OC4C(CO)OC(n5cnc6cc(C)c(C)cc65)C4O)C4(C)N=C1C(CCC(N)=O)C4(C)CC(N)=O)C(CCC(N)=O)C\3(C)C)C(CCC(N)=O)C/2(C)CC(N)=O.[CH3-].[Co+3]` (configuration not stated): the results for the Potency in test [1] and in test [3] were 23.7 µM (active) and 26.6 µM (active), respectively. Further, the Potency result in test [2], in test [4] and in test [5] was “inactive” throughout.

For the molecule `CC#CCC(C)[C@H](O)/C=C/[C@@H]1[C@H]2c3cccc(CCCC(=O)O)c3O[C@H]2C[C@H]1O` (some centres not stated), the Potency entry in test [1], in test [2], in test [3] and in test [5] was “inactive” each time.

`O=C(NCCNCC(O)COc1ccc(O)cc1)N1CCOCC1` (configuration not stated): the Potency result in test [1], in test [2], in test [3], in test [4] and in test [5] was “inactive” throughout.

For the molecule `O=C(O)[C@@H](O)[C@H](O)[C@H](O)[C@@H](O)C(=O)O` (tested in a mixture with another compound), the Potency result in test [1], in test [2], in test [3], in test [4] and in test [5] was “inactive” in each case.

Turning to `Nc1c(Br)cc(Br)cc1CNC1CCC(O)CC1` (configuration not stated), the Potency result in test [1], in test [2], in test [3], in test [4] and in test [5] was “inactive” throughout.

On to `CCCCOC(=O)C(=O)Nc1cccc(-c2nn[nH]n2)c1`, for which the Potency entry in test [1], in test [2], in test [3], in test [4] and in test [5] was “inactive” in each case.

For the molecule `NCCCC[C@H](NC(=O)[C@@H]1CCCN1C(=O)[C@@H]1CSSC[C@H](N)C(=O)N[C@@H](Cc2ccccc2)C(=O)N[C@@H](Cc2ccccc2)C(=O)N[C@@H](CCC(N)=O)C(=O)N[C@@H](CC(N)=O)C(=O)N1)C(=O)NCC(N)=O`, the Potency entry in test [1], in test [2], in test [3], in test [4] and in test [5] was “inactive” throughout.

On to `CCC(CN)CC(C)CCNCC(O)CNCC(C)CC(CC)CN` (configuration not stated), for which the Potency result in test [1], in test [2], in test [3] and in test [4] was “inactive” throughout. The PLD induction in test [5] was -0.745% [at 7.66 µM].
